Results filed as inconclusive are left out. Activity calls are given as the source filed them. Calls follow the shape of the dose curve; as a rule, active = well fitted activation curve with a large enough effect; inconclusive = small, poorly fitted or top-dose-only effect; inactive = no such curve, though single readings can be large or run the other way.
target: Pyruvate kinase PKM (Homo sapiens) (UniProt P14618); experiment: Confirmation Concentration-Response Assay for Activators of Human Muscle isoform 2 Pyruvate Kinase; conditions: purified hPK-M2, Kinase-Glo ATP luminescence, 1 h; series mostly up to 57.5 µM; activation (negative = inhibition): at the top concentration
Text: NIH Chemical Genomics Center [NCGC] Matthew G. Vander Heiden, M.D., Ph.D. [Harvard Medical School, 77 Avenue Louis Pasteur, Boston, MA 02115] MLPCN Grant: 1 R03 MH085679-01 NCGC Assay Overview: Human pyruvate kinase muscle 2 (hPK-M2) enzyme was supplied as a highly purified (>95% pure) preparation from Harvard Medical School and assayed for its ability to generate ATP from ADP using phosphoenolpyruvate (PEP) as a substrate. ATP generation was detected in a coupled reaction by luciferase-mediated luminescence, an ATP-dependent process. Pyruvate kinase substrates, PEP and ADP, were present in the assay at Km and approximately 10-fold below Km respectively. The enzyme was assayed at an intermediate level of activity to screen for both inhibitors and activators.
NCGC Assay Protocol Summary: Three uL of substrate mix (at r.t.) in assay buffer (50 mM Imidazole pH7.2, 50 mM KCl, 7 mM MgCl2, 0.01% Tween 20, 0.05% BSA) was dispensed into white solid bottom 1,536 well microtiter plates so that the final concentrations of substrates in the assay were 0.1 mM ADP and 0.5 mM PEP. 23 nL of compound were delivered by a pin tool and 1 uL of enzyme mix (final concentration of 0.1 nM) in assay buffer (4 degree Celsius) was added. Plates were incubated at room temperature for 1 hour. Two uL of detection mix (Kinase-Glo, Promega; at 4 degree Celsius protected from light) was added and luminescence read by a ViewLux (Perkin Elmer) at 1 second exposure/plate. Data were normalized to the uninhibited (column 3) and AC100 inhibition (no enzyme in column 2). To monitor activation, the first column contained a titration of the activator, NCGC00031955-03 (16-point 1:2 dilutions in duplicate starting at 57 uM) and the first 16 rows of column 4 contained 57 uM of NCGC00031955-03.

Chain of Pyruvate kinase PKM (Homo sapiens) (P14618 whole entry, looked up, canonical isoform): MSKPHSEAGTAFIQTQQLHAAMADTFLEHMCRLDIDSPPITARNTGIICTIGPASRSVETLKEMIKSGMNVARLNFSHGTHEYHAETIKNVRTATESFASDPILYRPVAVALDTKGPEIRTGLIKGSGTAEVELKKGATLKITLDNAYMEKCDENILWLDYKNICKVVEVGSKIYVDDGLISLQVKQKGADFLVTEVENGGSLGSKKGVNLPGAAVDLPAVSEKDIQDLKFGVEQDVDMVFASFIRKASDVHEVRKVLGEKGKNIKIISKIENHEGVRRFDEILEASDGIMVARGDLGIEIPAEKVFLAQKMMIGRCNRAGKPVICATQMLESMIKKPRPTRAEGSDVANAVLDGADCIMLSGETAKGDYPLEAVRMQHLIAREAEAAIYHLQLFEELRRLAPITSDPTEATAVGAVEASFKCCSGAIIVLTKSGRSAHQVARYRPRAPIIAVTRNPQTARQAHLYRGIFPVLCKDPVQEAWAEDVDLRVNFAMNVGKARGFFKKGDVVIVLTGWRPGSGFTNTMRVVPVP

Potency, active:
Cc1ccc(S(=O)(=O)N2CCCN(S(=O)(=O)c3ccc4c(c3)OCCO4)CC2)cc1 398 nM
Cc1nc2ccc(S(=O)(=O)N3CCN(S(=O)(=O)c4c(F)cccc4F)CC3)cc2s1 63.5 nM
Cc1ccc(Cn2ncc3c4sc(C)cc4n(C)c3c2=O)c(C)c1 56.6 nM
CCc1cc2c(s1)c1cnn(Cc3ccccc3F)c(=O)c1n2C 63.5 nM
Cc1cc2c(s1)c1cnn(Cc3ccc(Cl)cc3)c(=O)c1n2C 201 nM
COc1ccc(Cn2ncc3c4sc(C)cc4n(C)c3c2=O)cc1 20.1 nM
Cn1c2ccsc2c2cnn(Cc3ccccc3F)c(=O)c21 318 nM
CC1(C)CCc2cc(S(=O)(=O)N3CCN(S(=O)(=O)c4c(F)cccc4F)CC3)ccc2O1 71.3 nM
Cn1c2cc(S(C)=O)sc2c2cnn(Cc3ccccc3F)c(=O)c21 (stereo not given) 16 nM
O=S(=O)(c1ccc2c(c1)OCCO2)N1CCN(S(=O)(=O)c2ccc(F)cc2F)CC1 63.5 nM
Cn1c2cc(CO)sc2c2cnn(Cc3ccccc3F)c(=O)c21 28.4 nM
Cn1c2cc(C=O)sc2c2cnn(Cc3ccccc3F)c(=O)c21 7.1 nM
CC(=O)c1cc2c(s1)c1cnn(Cc3ccccc3F)c(=O)c1n2C 7.1 nM
Cc1cc2c(s1)c1cnn(Cc3cccc(Cn4ncc5c6sc(C)cc6n(C)c5c4=O)c3F)c(=O)c1n2C 16000 nM
O=S(=O)(NCCCCCNS(=O)(=O)c1c(F)cccc1F)c1ccc2c(c1)OCCO2 2010 nM
O=S(=O)(c1ccc2c(c1)OCO2)N1CCN(S(=O)(=O)c2c(F)cccc2F)CC1 127 nM
O=S(=O)(c1ccc2ccccc2c1)N1CCN(S(=O)(=O)c2c(F)cccc2F)CC1 56.6 nM
Cc1cc2c(s1)c1cnn(Cc3ccc(F)c(F)c3F)c(=O)c1n2C 713 nM
O=S(=O)(c1ccc2c(c1)OCCO2)N1CCN(S(=O)(=O)c2ccccc2F)CC1 56.6 nM
Cc1cc2c(s1)c1cnn(Cc3ccccc3F)c(=O)c1n2C 40.1 nM
Cc1cc2c(s1)c1cnn(Cc3ccc(C(F)(F)F)cc3)c(=O)c1n2C 318 nM
CC(C)c1cc2c(s1)c1cnn(Cc3ccccc3F)c(=O)c1n2C 101 nM
Cc1cc2c(s1)c1cnn(Cc3ccccc3Cl)c(=O)c1n2C 113 nM
Cc1cc2c(s1)c1cnn(Cc3c(F)cccc3Cl)c(=O)c1n2C 40.1 nM
O=S(=O)(c1ccc2c(c1)OCCO2)N1CCN(S(=O)(=O)c2ccccn2)CC1 505 nM
O=S(=O)(c1ccc2c(c1)OCCO2)N1CCN(S(=O)(=O)c2ccc3c(c2)OCCO3)CC1 179 nM
CCn1c2cc(C)sc2c2cnn(Cc3ccccc3F)c(=O)c21 4010 nM
Cc1cc2c(s1)c1cnn(Cc3c(F)cccc3F)c(=O)c1n2C 25.3 nM
Cc1cc2c(s1)c1cnn(Cc3cccc(F)c3F)c(=O)c1n2C 113 nM

Activation (negative = inhibition), inactive:
Cc1sc2ncnc(OCC(=O)N3CCN(S(=O)(=O)c4ccc(Cl)cc4)CC3)c2c1C 4.53%
Cc1cc2[nH]c3c(=O)n(Cc4ccccc4F)ncc3c2s1 28.4%
O=C(c1ccc2c(c1)OCCO2)N1CCN(S(=O)(=O)c2c(F)cccc2F)CC1 8.54%
Cc1cccc(NC(=O)c2cnc3ccccn3c2=O)c1 -46.5%
CCOC(=O)CSc1nc2cc(OC)ccc2cc1C#N -13.5%
COC(=O)CSC1=NS(=O)(=O)c2ccccc21 -29.2%
CCN1CCc2c(sc(NC(=S)NC(=O)c3ccccc3)c2C#N)C1 -9.17%
Nc1cccc(-c2cn3cc(C(F)(F)F)cc(Cl)c3n2)c1 -66.6%
O=S(=O)(/N=C(/Sc1ccccc1)c1ccccc1)c1ccccc1 -4.23%
COc1ccc2c(c1)CCc1c(C(=O)NC3CCCCC3)noc1-2 -41.1%
Cc1ccc(-c2nnc3ccc(SC(C)C(=O)O)nn23)cc1 (stereo not given) -13%

From PubChem BioAssay AID1751 (National Center for Advancing Translational Sciences (NCATS), 2009)
